# Sampled rows, rich in hits. Any-hit rate of the full collection: about 3%.
# ROMK primary = modulators of human ROMK potassium channel; Tet-inducible ROMK, thallium flux fluorescence; actives lie on both sides; B-score at 10 µM; AID 1918; P48048; 2% of 130,000 active;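 active = signal ratio slope over the read window, or its plate-corrected B-score, at least 3 SD from the plate mean, either direction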;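 note: B-score of the F/F0 ratio slope over 7 to 12 s after thallium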
# Target sequence (P48048 whole entry, looked up): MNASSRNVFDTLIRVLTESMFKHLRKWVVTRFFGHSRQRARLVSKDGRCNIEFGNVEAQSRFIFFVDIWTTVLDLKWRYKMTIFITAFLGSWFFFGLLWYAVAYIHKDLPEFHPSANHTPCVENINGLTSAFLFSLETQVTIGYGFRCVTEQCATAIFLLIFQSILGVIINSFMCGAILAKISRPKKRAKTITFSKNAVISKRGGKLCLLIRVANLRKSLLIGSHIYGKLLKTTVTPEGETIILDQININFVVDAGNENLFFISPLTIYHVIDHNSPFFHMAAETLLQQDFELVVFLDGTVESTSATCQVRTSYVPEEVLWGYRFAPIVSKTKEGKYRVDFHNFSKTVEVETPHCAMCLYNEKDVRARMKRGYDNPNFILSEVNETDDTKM
# SDO1 yeast rescue = restores growth of sdo1-depleted yeast. S. cerevisiae sdo1-depleted JHY4D growth rescue, OD600 30 h; hits give high values; pdr5 snq2 efflux-pump mutant strain. 0.21% of 140,000 active. z-score at 10 µM;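 active = z-score above 3 at both the 24 hr and the 30 hr optical density reads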;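 note: z-score against mean and SD of all compound wells on the same plate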
# Measles CPE = protection of cells from measles virus. Measles virus-infected cells, CPE protection, absorbance. protection (pct of control), % at 4 µM. 1.5% of 140,000 active. AID 841; in the data active = protection mostly above about 24%, no sharp cut-off; inactive = mostly below about 26%
# INS promoter inh = TRM-6 insulin promoter activity inhibition. 0.9% of 130,000 active. inhibition, % at 2 µM. TRM-6 cells (human fetal islet line), insulin promoter-eGFP reporter, imaging; reporter expression induced with tamoxifen;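 active = inhibition above the mean plus 3 SD, with well images judged a real hit on visual review, cut at about 60% in these data, passing the limit was not always enough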
# * marks the source's active call; other numbers are inactive results; . = no result given.
SMILES,ROMK primary,SDO1 yeast rescue,Measles CPE,INS promoter inh
O=[N+]([O-])c1ccc(N=Nc2c(Cl)cc(O)cc2Cl)cc1,-8.8*,.,.,.
O=C(NC(=S)N(CCCCO)C1CCCCC1)c1sc2ccccc2c1Cl,3.1*,-0.62,5,.
CCOc1ccc(N2C(N)=NC(N)=NC2(C)C)cc1,0.61,1.5,5,0
CC(N)=Nc1ccc([N+](=O)[O-])cc1,0.8,0.51,2,.
CCN1CCN(S(=O)(=O)c2ccc(Oc3ccccc3OC)cc2)CC1,-0.16,.,.,.
CCOc1ccccc1C1C(C#N)=C(N)Nc2onc(-c3ccccc3)c21 (configuration not stated),0.074,-0.22,9,.
Cc1ccc(C(=O)NC(=S)Nc2ccc(NC(=O)c3cccs3)cc2)cc1[N+](=O)[O-],.,-0.63,8,.
Cc1nc2ncnn2c(C)c1CCC(=O)N1CCc2ccccc21,.,-0.63,40*,.
Cc1c(N=C2NC(=O)C(CC(=O)Nc3ccccc3)S2)c(=O)n(-c2ccccc2)n1C (configuration not stated),0.34,-0.65,38*,-231
O=C(COC(=O)CCSc1ccc(Cl)cc1)NCCc1ccccc1,.,0.74,22,.
CCOc1ccc(/C=N/Nc2ccc(C(F)(F)F)cc2[N+](=O)[O-])cc1O,0.61,-1.2,32*,71*
Cc1ccc(C(=O)CSc2ncn[nH]2)cc1,-0.098,-0.78,15,57
NC(=O)c1ccc(C(F)(F)F)cn1,0.31,.,.,.
Fc1cccc2sc(Nc3nnc(-c4ccco4)o3)nc12,5.1*,0.54,12,30
CCNC(=S)N=Nc1c(O)[nH]c2ccc(C(C)C)cc12,-1.5,-1.2,8,64*
OCCCc1nc2n(n1)C(c1cccs1)C=C(c1ccccc1)N2 (configuration not stated),.,-0.2,64*,.
Cc1ccc(S(=O)(=O)N2CCC(=O)N(C(COCc3ccc(Cl)cc3)C(C)C)CC2)cc1 (configuration not stated),-0.46,-0.56,1,-57
N#Cc1c(Nc2ccc(F)cc2)sc(C(=O)c2ccccc2)c1N,-0.94,-0.29,15,-56
O=C(O)CC/C(=N\Nc1ccc(S(=O)(=O)N2CCCC2)cc1[N+](=O)[O-])c1cccs1,-0.19,0.68,5,.
CCOc1ccccc1N1CCN(CC(=O)NCCc2ccc(S(N)(=O)=O)cc2)CC1,-0.048,.,.,.
O=C(CN1CCCCCC1)Nc1ccc(S(=O)(=O)N2CCOCC2)cc1,1,.,.,.
CC1=C(C(=O)Nc2ccccc2Cl)C(c2ccc(N(C)C)cc2)NC(=O)N1 (configuration not stated),-0.15,-0.34,5,-113
COCCn1c(SCC(=O)N2CCC(C)CC2)nc2ccccc2c1=O,.,-0.98,21,3
COc1ccccc1NC(=O)/C=C\C(=O)O,0.43,.,.,100*
Cc1ccnc(NC(=O)CCC2COc3ccccc3O2)c1 (configuration not stated),.,-0.39,41*,-38
SMILES,ROMK primary,SDO1 yeast rescue,Measles CPE,INS promoter inh
Cc1ccc(NC(=S)N(Cc2ccco2)C2CCN(C(C)C)CC2)cc1,-1.4,0.39,39*,19
CCCCCc1c(C)nc(NCc2ccccc2)[nH]c1=O,.,-2.1,37*,9
CN(C)CCOc1ccccc1Cc1ccccc1,.,-0.62,44*,-14
Cc1cc(C)cc(COn2ccnc2)c1,0.93,-0.42,9,68*
Cc1ccc(C(=O)C2=C(O)C(=O)N(c3ncccn3)C2c2ccc(Cl)cc2)o1 (configuration not stated),0.036,0.63,10,80*
O=C1CCCC(=O)C1=Cc1c[nH]c2ccccc12,-4.1*,2.2,6,40
COCCNC(=O)c1c(CSc2ccc(F)cc2)noc1C(=O)NCc1ccccc1,-0.69,-1.4,8,.
N#Cc1cccc(NC(=O)CSc2ccc3c4c(cccc24)C(=O)c2ccccc2-3)c1,-4.2*,-0.73,5,-233
Cc1cccc(C)c1N1CCN(c2ccc3nnc(C(F)(F)F)n3n2)CC1,-0.86,-1.3,4,65
COc1ccc(C2(C(=O)Nc3ccccc3)CCOCC2)cc1,.,0,10,-3
CCc1ccc(NC(=O)N(CCOC)C2CCN(C(C)=O)CC2)cc1,1,-0.93,65*,-34
Cc1cc(C)c(-n2nnnc2SCC(=O)c2cc3ccccc3o2)c(C)c1,-0.48,.,.,.
CC(=S)c1c(C)cc2cc(C)ccn12,0.61,-0.46,3,2
CCOC(=O)N1CCN(C(=O)CCN2C(=O)COc3ccccc32)CC1,-0.11,-0.58,9,79*
COc1ccc(N=Cc2sc(O)c3ccccc23)cc1,.,-1.7,18,0
CC(C)C[C@H](NC(=O)Nc1cccc(Br)c1)C(=O)O,-0.072,-0.13,63*,24
O=C(N/N=C/c1c[nH]c2ccccc12)c1ccncc1,0.42,0.82,25,17
Cc1cc(C)c2cc(C#N)c(N3CCCC3)nc2c1,0.12,-1.4,38*,.
N#C/C(=C\c1cn[nH]c1-c1ccccc1)C(=O)NC1CCCCCC1,.,-1.2,16,-10
COc1cccc(-c2nnc(SCC(N)=O)n2-c2ccc(Cl)cc2)c1,.,0.17,57*,0
O=C(CSc1nnnn1-c1cccc2c1CCCC2)NC1CCCC1,.,-0.75,13,3
O=C(CN1C(=O)COc2ccccc21)NCCCN1CCc2ccccc2C1,.,0.91,27*,11
C/C(=N\Nc1nc2ccccc2[nH]1)c1ccc(N2CCOCC2)cc1,0.5,.,.,75*
O=C(c1ccc(F)cc1)n1c(NCc2ccccc2)n[nH]c1=S,-0.16,.,.,.
CCCCC(c1nnnn1Cc1ccco1)N1CCN(C(=O)c2ccco2)CC1 (configuration not stated),-0.21,-0.25,39,0
SMILES,ROMK primary,SDO1 yeast rescue,Measles CPE,INS promoter inh
Cc1cc(C)nc(NS(=O)(=O)c2ccc(NC(=O)C3(c4ccc([N+](=O)[O-])cc4)CCCC3)cc2)n1,.,0.65,13,.
CCCCn1c(N)c(N(CCC(C)C)C(=O)COC(=O)c2ccco2)c(=O)[nH]c1=O,.,1.5,31*,51
COc1ccc(C(=O)COC(=O)CCc2nc3ccccc3[nH]c2=O)cc1Br,0.3,.,.,.
COc1cc(/C=N/NC(=O)CCN2CCN(C(c3ccccc3)c3ccccc3)CC2)ccc1O,.,0.73,28*,.
CCn1cc(C(=O)OCC(=O)c2cc(C)n(-c3ccccc3)c2C)c(=O)c2ccc(C)nc21,-0.36,-1.3,19,-81
Cc1ccccc1C(=O)NC1CCN(C(=O)N2CCOCC2)CC1,1.4,0.66,3,75*
Cc1ccc(C(=O)/C=C/c2cn(CC(O)CN3CCOCC3)c3ccccc23)cc1 (configuration not stated),-1.7,-0.92,13,.
O=C(OCn1ncc(Br)c(Br)c1=O)c1ccccc1Cl,-2.1,-2.2,1,.
O=C(CSc1nc2c(sc3ccccc32)c(=O)n1-c1ccccc1)NCc1ccco1,.,-0.81,15,73*
CCn1nnnc1SCC(=O)N1CCOCC1,.,0.1,28*,-3
